# Assay results published in the supplement of paper PMC4380459.
# Test system: tubulin (bovine brain)
# Test: tubulin polymerization end-point dOD, fold change relative to DMSO vehicle; higher = more polymerization (stabilization)
# Conditions: 50 µM; 60 min; 37 °C
# Procedure, shortened: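 The reported figure is the end-point optical density change as percent fold change against DMSO vehicle, with each run scaled by the means and standard deviations of DMSO and reference-control wells. Tubulin from bovine brain (Cytoskeleton HTS-Tubulin polymerization kit, 4 mg/ml in G-PEM buffer) was assembled on ice with compound at a final 50 μM in 0.5% DMSO in 384-well plates. Absorbance at 340 nm was then read each minute for 1 hour at 37°C in a Tecan reader.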
row,Compound,tubulin polymerization end-point dOD
1,COc1cccc(/C=C(/Cl)c2nc3cc(OC)c(OC)cc3c(=O)[nH]2)c1,42.1%
2,CC(C)n1ncc2cc(C(=O)Nc3cccc4c3CCCC4)cnc21,-23.5%
3,Nc1c(C(=O)c2ccccc2)sc2nc3c(cc12)CCCC3,59.7%
4,Cc1ccc(NC(=S)N(Cc2cc3ccc(C)cc3[nH]c2=O)CC2CCCO2)cc1 (stereo not given),97.9%
5,CCc1ccc2nc(SCC(=O)Nc3ccccc3N3CCOCC3)c(C#N)cc2c1,-7.7%
6,CCc1ccccc1NC(=O)CSc1nc2cc3c(cc2cc1C#N)OCCO3,-23.9%
7,Cc1ccc(NC(=O)CSc2nc3cc4c(cc3cc2C#N)OCCO4)c(C)c1,-24.1%
8,C/C(=N\NC(=O)c1cccc(F)c1)c1ccc(Br)s1,9.02%
9,CCc1nc(SCC(=O)Nc2ccc(N(CC)CC)c(C)c2)c2ccccc2n1,-34%
10,COc1ccc2cc(CN(CC3CCCO3)C(=O)Nc3ccc(Cl)cc3)c(=O)[nH]c2c1 (stereo not given),-0.367%
11,N#Cc1ccc(N2CC[NH+](Cc3ccc(-c4ccccc4Cl)s3)CC2)nc1,-56.2%
12,Cc1ccc2nc(NC(=O)c3cc(Br)c[nH]3)sc2c1,-51.9%
13,O=c1[nH]c(/C=C\c2ccccc2)nc2ccccc12,40.5%
14,COc1ccc2cc(CN(Cc3cccs3)C(=O)Nc3ccccc3OC)c(=O)[nH]c2c1,17.1%
15,Oc1ccccc1-c1nc2cnccn2c1NCc1ccc2c(c1)OCO2,-6.54%
16,COc1ccccc1NC(=S)N(Cc1ccccc1)Cc1cc2ccc(C)cc2[nH]c1=O,272%
17,Cc1ccc2[nH]c(=O)c(CN(CC3COCCO3)C(=O)Nc3ccccc3Cl)cc2c1 (stereo not given),23.1%
18,CCc1ccc2nc(SCC(=O)Nc3cc(C)ccc3C)c(C#N)cc2c1,-12.2%
19,O=C(NC1=NCCS1)c1sc2cccc(F)c2c1COc1ccccc1,34.2%
20,Cc1ccc2cc(C)c3nn(CCNC(=O)c4cccnc4)c(=O)n3c2c1,-40.4%
21,COc1ccc(NC(=O)CSc2nc3cc4c(cc3cc2C#N)OCO4)c(OC)c1,23.6%
22,O=C(Nc1ccc2c(c1)OCCO2)C(=O)Nc1ccccc1Cl,13.5%
23,COc1ccc(CNc2c(-c3ccc(O)cc3O)nc3cnccn23)cc1,30.8%
24,O=c1[nH]c(CSc2ccccc2)nc2sc3c(c12)CCC3,-9.09%
25,O=C(N/N=C/c1cccs1)c1n[nH]c2c1CCC2,12.9%
26,CC1Cc2ccccc2N1C(=O)CSc1nnc(-c2cc3ccccc3cc2O)n1C (stereo not given),-10.6%
27,CCc1cc2cc3c(cc2nc1SCC(=O)Nc1ccccc1Cl)OCCO3,11.4%
28,COC(=O)Nc1nc2cc(Sc3ccccc3)ccc2[nH]1 [Fenbendazole],-27.1%
29,COc1ccc2nc(SCC(=O)Nc3ccccc3Br)c(C#N)cc2c1,14.8%
30,O=C1NC(c2c(-c3ccccc3)[nH]c3ccccc23)Nc2ccccc21 (stereo not given),-92.1%
